The results in this text go back to PubChem BioAssay (NCI).

Compounds without any hit were thinned out: in the full panel of roughly 79,000, 15% have a hit. A number with no mark means an inactive call. The source made the active and inactive calls. Cut-off read from the data, not from the text of the source: active = growth inhibition above about 70%; inactive = the rest.

Assay [1] is described as follows: NCI Yeast Anticancer Drug Screen. Data for the rad50 strain (AID 155).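 Note: 0% = growth of vehicle-only cultures of the same strain.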 To be noted: S. cerevisiae rad50 strain growth inhibition, hits give high values. Put shortly:
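A DNA repair-deficient yeast mutant serves as the test organism; compound-induced growth inhibition is calculated against vehicle-treated cells.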

Assay [2] can be described thus: NCI Yeast Anticancer Drug Screen. Data for the mec2-1 strain (AID 157). The conditions noted are these: S. cerevisiae mec2-1 strain, hits give high values. Put shortly:
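Yeast mec2-1 mutant treated with compound. Readout: growth inhibition vs vehicle controls.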

Assay [3] is described as follows: NCI Yeast Anticancer Drug Screen. Data for the sgs1 mgt1 strain (AID 161).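 Note: 0% = growth of cultures given vehicle only.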 To be noted: S. cerevisiae sgs1 mgt1 strain, hits give high values. Summed up: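 Mutant yeast exposed to compound; growth scored against vehicle-only wells.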
A short description of assay [4]: NCI Yeast Anticancer Drug Screen. Data for the cln2 rad14 strain (AID 165).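 Note: 0% = growth equal to vehicle treated cultures.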 The conditions noted are these: S. cerevisiae cln2 rad14 strain, hits give high values. Put shortly:
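cln2 rad14 yeast strain; compound exposure; growth inhibition read vs vehicle controls.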

Assay [5] can be described thus: NCI Yeast Anticancer Drug Screen. Data for the bub3 strain (AID 167). To be noted: S. cerevisiae bub3 mutant strain, hits give high values. Summed up:
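Inhibition values come from growth of compound-treated mutant yeast normalised to vehicle-treated controls.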

The nature of assay [6]: NCI Yeast Anticancer Drug Screen. Data for the mlh1 rad18 strain (AID 175). To be noted: S. cerevisiae mlh1 rad18 strain growth inhibition, hits give high values. Summed up:
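Yeast w/ defined DNA-repair lesions; compound exposure; growth vs vehicle controls → % inhibition.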

Where [7] appears, read: at 5.0 µM (retest, dose inferred, filed as 0.5).
Setting [8] is: at 50.0 µM (retest, dose inferred, filed as 5.0).

Turning to `BrC1(c2ccccc2)C[n+]2c(-c3ccccc3)cc(-c3ccccc3)cc2-c2ccccc21` (configuration not stated), the growth inhibition was 95% (active) in assay [1] (setting [7]); 99% (active) in assay [1] (setting [8]); 89.8% (active) in assay [1] (at 50.0 µM); 96% (active) in assay [2] (setting [7]); 99% (active) in assay [2] (setting [8]); 91.5% (active) in assay [2] (at 50.0 µM). Besides, the growth inhibition is 97% (active) in assay [3] (setting [7]); 98% (active) in assay [3] (setting [8]); 91.2% (active) in assay [3] (at 50.0 µM); 95% (active) in assay [4] (setting [7]); 99% (active) in assay [4] (setting [8]); 91.2% (active) in assay [4] (at 50.0 µM). Besides, the growth inhibition in assay [5] (setting [7]) is 37%; in assay [5] (setting [8]) it was 98% (active); in assay [5] (at 50.0 µM), 89.4% (active); in assay [6] (setting [7]), 97% (active); in assay [6] (setting [8]) it was 99% (active); in assay [6] (at 50.0 µM), 91% (active).
Regarding `O=S1CCS(=O)C1c1ccccc1` (configuration not stated), the growth inhibition in assay [1] (setting [7]) was -1%; in assay [1] (setting [8]) it was 28%; in assay [1] (at 50.0 µM), 85.3% (active); in assay [2] (setting [7]), -6%; in assay [2] (setting [8]), 26%; in assay [2] (at 50.0 µM), 61%. The growth inhibition in assay [3] (setting [7]) is -5%; in assay [3] (setting [8]) it was 33%; in assay [3] (at 50.0 µM) it was 54%; in assay [4] (setting [7]), -18%; in assay [4] (setting [8]) it was 8%; in assay [4] (at 50.0 µM), -11.1%. The growth inhibition in assay [5] (setting [7]) was -14%; in assay [5] (setting [8]), 38%; in assay [5] (at 50.0 µM) it was 67.8%; in assay [6] (setting [7]), 2%; in assay [6] (setting [8]), 39%; in assay [6] (at 50.0 µM), 37.7%.
Turning to `Cc1cnc2c(c1C)C(=O)c1ccccc1C2=O`, the growth inhibition was 27% in assay [1] (setting [7]); 92% (active) in assay [1] (setting [8]); 64.4% in assay [1] (at 50.0 µM); 26% in assay [2] (setting [7]); 88% (active) in assay [2] (setting [8]); 50.2% in assay [2] (at 50.0 µM). For the same compound, the growth inhibition was 27% in assay [3] (setting [7]); 81% (active) in assay [3] (setting [8]); 87% (active) in assay [3] (at 50.0 µM); 27% in assay [4] (setting [7]); 75% (active) in assay [4] (setting [8]); 83.1% (active) in assay [4] (at 50.0 µM). Also, the growth inhibition in assay [5] (setting [7]) was 32%; in assay [5] (setting [8]) it was 91% (active); in assay [5] (at 50.0 µM) it was 84.1% (active); in assay [6] (setting [7]), 26%; in assay [6] (setting [8]), 92% (active); in assay [6] (at 50.0 µM), 89.3% (active).
On to `O=C1c2ccccc2-c2cc(S)c([N+](=O)[O-])cc21`, for which the growth inhibition in assay [1] (setting [7]) is -10%; in assay [1] (setting [8]), 12%; in assay [1] (at 50.0 µM), 9.15%; in assay [2] (setting [7]), -9%; in assay [2] (setting [8]) it was 10%; in assay [2] (at 50.0 µM), 18.5%. The growth inhibition in assay [3] (setting [7]) is -1%; in assay [3] (setting [8]), 12%; in assay [3] (at 50.0 µM) it was 36.8%; in assay [4] (setting [7]), 1%; in assay [4] (setting [8]), 2%; in assay [4] (at 50.0 µM), 21%. Further, the growth inhibition in assay [5] (setting [7]) was 4%; in assay [5] (setting [8]), 14%; in assay [5] (at 50.0 µM) it was 9.45%; in assay [6] (setting [7]), -6%; in assay [6] (setting [8]) it was 4%; in assay [6] (at 50.0 µM), 18.5%.
With `CC1=CC2N(C=C1)C(c1ccccc1)=NON2c1cc(C)ccn1` (configuration not stated), the growth inhibition in assay [1] (setting [7]) was -20%; in assay [1] (setting [8]) it was -10%; in assay [1] (at 50.0 µM), 24.7%; in assay [2] (setting [7]) it was -23%; in assay [2] (setting [8]), 14%; in assay [2] (at 50.0 µM), 33%. Besides, the growth inhibition in assay [3] (setting [7]) is -1%; in assay [3] (setting [8]), 23%; in assay [3] (at 50.0 µM), 62.5%; in assay [4] (setting [7]), -39%; in assay [4] (setting [8]) it was 7%; in assay [4] (at 50.0 µM), 25.1%. The growth inhibition was -44% in assay [5] (setting [7]); -14% in assay [5] (setting [8]); 5.7% in assay [5] (at 50.0 µM); -34% in assay [6] (setting [7]); 38% in assay [6] (setting [8]); 68.9% in assay [6] (at 50.0 µM).
For the compound `O=C1C=CC(=O)N1c1ccccc1` (tested in a mixture with another compound), the growth inhibition in assay [1] (setting [7]) is 0%; in assay [1] (setting [8]) it was 20%; in assay [1] (at 50.0 µM), 91% (active); in assay [2] (setting [7]), -1%; in assay [2] (setting [8]) it was 32%; in assay [2] (at 50.0 µM) it was 92.8% (active). In addition, the growth inhibition in assay [3] (setting [7]) was 0%; in assay [3] (setting [8]), 39%; in assay [3] (at 50.0 µM) it was 94.4% (active); in assay [4] (setting [7]), -3%; in assay [4] (setting [8]) it was 34%; in assay [4] (at 50.0 µM) it was 93.8% (active). The growth inhibition in assay [5] (setting [7]) is -15%; in assay [5] (setting [8]), 77% (active); in assay [5] (at 50.0 µM), 95.2% (active); in assay [6] (setting [7]) it was -1%; in assay [6] (setting [8]), 22%; in assay [6] (at 50.0 µM), 77.2% (active).
For `Cc1cccc[c]1[Sn]([Cl])([O][Sn]([Cl])([c]1ccccc1C)[c]1ccccc1C)[c]1ccccc1C`, the growth inhibition in assay [1] (setting [7]) is 61%; in assay [1] (setting [8]), 97% (active); in assay [1] (at 50.0 µM) it was 88.3% (active); in assay [2] (setting [7]) it was 46%; in assay [2] (setting [8]), 98% (active); in assay [2] (at 50.0 µM) it was 90.8% (active). In addition, the growth inhibition in assay [3] (setting [7]) is 40%; in assay [3] (setting [8]), 98% (active); in assay [3] (at 50.0 µM), 89% (active); in assay [4] (setting [7]), 20%; in assay [4] (setting [8]) it was 96% (active); in assay [4] (at 50.0 µM), 88.3% (active). Also, the growth inhibition in assay [5] (setting [7]) was 42%; in assay [5] (setting [8]) it was 98% (active); in assay [5] (at 50.0 µM), 88.2% (active); in assay [6] (setting [7]), 85% (active); in assay [6] (setting [8]), 96% (active); in assay [6] (at 50.0 µM), 89.5% (active).
As for `COCC(O)Cn1cc([N+](=O)[O-])nc1C` (configuration not stated), the growth inhibition is 4% in assay [1] (setting [7]); -1% in assay [1] (setting [8]); 2.7% in assay [1] (at 50.0 µM); 1% in assay [2] (setting [7]); -3% in assay [2] (setting [8]); -5.25% in assay [2] (at 50.0 µM). The growth inhibition in assay [3] (setting [7]) is -1%; in assay [3] (setting [8]) it was 2%; in assay [3] (at 50.0 µM), -4.8%; in assay [4] (setting [7]) it was 0%; in assay [4] (setting [8]) it was -2%; in assay [4] (at 50.0 µM) it was 9.45%. The growth inhibition in assay [5] (setting [7]) was -4%; in assay [5] (setting [8]), -4%; in assay [5] (at 50.0 µM) it was 19.2%; in assay [6] (setting [7]), 6%; in assay [6] (setting [8]), 4%; in assay [6] (at 50.0 µM), 9.4%.
Consider `COc1cccc(N2CCN(CC(O)COc3cc4c(c5c3CCCC5)CCCC4)CC2)c1` (configuration not stated), for which the growth inhibition in assay [1] (setting [7]) was 17%; in assay [1] (setting [8]) it was 95% (active); in assay [1] (at 50.0 µM) it was 64.2%; in assay [2] (setting [7]) it was 20%; in assay [2] (setting [8]) it was 98% (active); in assay [2] (at 50.0 µM), 48.6%. In addition, the growth inhibition was 34% in assay [3] (setting [7]); 95% (active) in assay [3] (setting [8]); 62.5% in assay [3] (at 50.0 µM); 13% in assay [4] (setting [7]); 94% (active) in assay [4] (setting [8]); 58.8% in assay [4] (at 50.0 µM). In addition, the growth inhibition in assay [5] (setting [7]) was 12%; in assay [5] (setting [8]), 95% (active); in assay [5] (at 50.0 µM), 95% (active); in assay [6] (setting [7]) it was 12%; in assay [6] (setting [8]) it was 94% (active); in assay [6] (at 50.0 µM), 54%.
